Experimental data: the supplement of paper PMC10849652
Targets with a hit are over-represented here; the source holds about 7,900 in all. About 0.6% of all pairs of compound and target were hits. Unmarked numbers belong to inactive results.

How the values were obtained:
Test in all cases: log2 fold change, soluble protein after heating vs DMSO (PISA); higher = thermal stabilisation; K562 cells, 10 uM, 30 min; active = over 0.2 and 3.5 SD of the protein, either way, in both replicates (recomputed)
erlotinib = compound: C#Cc1cccc(Nc2ncnc3cc(OCCOC)c(OCCOC)cc23)c1 [erlotinib]
Procedure, shortened: (§1)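 Aliquots of K562 cells (2×10^6 cells/mL) treated with 10 μM compound for 30 min were heated for 3 min over 48°C-58°C. After pooling and extraction in PBS with 0.5% NP-40 at 4°C, soluble protein from a 21,000xg, 90 min spin was quantified by TMTpro 16plex LC-MS/MS with channel sums equalised. Thermal stability is expressed against control samples, from duplicates, as a log2 fold change.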

[1] = compound: C/C(=N\NC(=O)C1=CC(=CC=C1)S(=O)(=O)N2CCOCC2)/C3=C(C=CC(=C3)Cl)O
Procedure, shortened: as §1

[2] = compound: C1=CC(=C(C=C1Cl)C2=NC3=NC=CN=C3C(=N2)NC4=CC=NC=C4)F
Procedure, shortened: as §1

[3] = compound: C1=CC(=CC=C1C2=NC3=C(N2)C=C(C=C3)C(=O)N)OC4=CC=C(C=C4)Cl
Procedure, shortened: as §1

[4] = compound: C1=CC2=C(C=CC(=C2)/C=C\3/C(=O)NC(=NCC4=CC=CS4)S3)N=C1
Procedure, shortened: as §1

[5] = compound: C1=CC2=NC=CN=C2C=C1/C=C/3\C(=O)NC(=O)S3
Procedure, shortened: as §1

[6] = compound: C1=CC=C(C=C1)C2=NC(=C(N2)C3=CC=NC=C3)C4=CC(=C(C=C4)Cl)O
Procedure, shortened: as §1

[7] = compound: C1=CC=C2C(=C1)C3=NNC4=CC=CC(=C43)C2=O
Procedure, shortened: as §1

[8] = compound: C1CCN(C1)C(=O)NC2=CC=CC(=C2)NC3=NC=C(C(=N3)NCCC4=CN=CN4)Br
Procedure, shortened: as §1

[9] = compound: C1CN(CCC1(CC2=CC=C(C=C2)Cl)N)C3=NC=NC4=C3C=CN4
Procedure, shortened: as §1

Sequence of UniProt O43524 (O43524 whole entry, looked up): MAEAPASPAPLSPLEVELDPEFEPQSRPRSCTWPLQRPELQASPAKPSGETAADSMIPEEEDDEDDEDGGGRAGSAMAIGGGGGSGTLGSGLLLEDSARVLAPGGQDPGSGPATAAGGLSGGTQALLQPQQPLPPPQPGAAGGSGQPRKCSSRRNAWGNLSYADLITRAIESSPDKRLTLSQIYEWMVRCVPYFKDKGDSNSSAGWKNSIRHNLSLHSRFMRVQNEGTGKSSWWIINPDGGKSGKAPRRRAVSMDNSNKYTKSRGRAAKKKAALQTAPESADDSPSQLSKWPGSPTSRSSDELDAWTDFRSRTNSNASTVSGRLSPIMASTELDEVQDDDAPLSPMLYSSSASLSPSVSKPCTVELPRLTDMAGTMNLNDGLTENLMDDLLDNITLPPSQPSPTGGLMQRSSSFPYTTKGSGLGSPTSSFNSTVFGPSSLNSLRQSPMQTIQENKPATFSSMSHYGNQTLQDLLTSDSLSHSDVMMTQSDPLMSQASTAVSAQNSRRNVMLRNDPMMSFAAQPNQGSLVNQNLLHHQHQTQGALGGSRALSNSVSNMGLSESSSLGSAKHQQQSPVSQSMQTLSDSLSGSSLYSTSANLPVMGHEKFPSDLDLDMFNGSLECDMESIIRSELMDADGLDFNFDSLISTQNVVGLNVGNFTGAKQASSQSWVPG
Sequence of UniProt P50213 (P50213 whole entry, looked up): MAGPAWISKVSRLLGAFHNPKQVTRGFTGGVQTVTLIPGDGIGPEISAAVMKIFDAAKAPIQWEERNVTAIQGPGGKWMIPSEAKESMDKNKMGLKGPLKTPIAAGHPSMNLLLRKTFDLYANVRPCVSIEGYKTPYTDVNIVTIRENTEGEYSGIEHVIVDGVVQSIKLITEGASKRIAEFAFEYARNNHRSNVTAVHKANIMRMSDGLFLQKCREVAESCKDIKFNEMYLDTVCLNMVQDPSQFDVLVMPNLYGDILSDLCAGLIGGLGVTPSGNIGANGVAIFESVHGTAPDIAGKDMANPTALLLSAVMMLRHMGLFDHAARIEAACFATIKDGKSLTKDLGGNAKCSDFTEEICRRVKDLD
Sequence of UniProt Q92664 (Q92664 whole entry, looked up): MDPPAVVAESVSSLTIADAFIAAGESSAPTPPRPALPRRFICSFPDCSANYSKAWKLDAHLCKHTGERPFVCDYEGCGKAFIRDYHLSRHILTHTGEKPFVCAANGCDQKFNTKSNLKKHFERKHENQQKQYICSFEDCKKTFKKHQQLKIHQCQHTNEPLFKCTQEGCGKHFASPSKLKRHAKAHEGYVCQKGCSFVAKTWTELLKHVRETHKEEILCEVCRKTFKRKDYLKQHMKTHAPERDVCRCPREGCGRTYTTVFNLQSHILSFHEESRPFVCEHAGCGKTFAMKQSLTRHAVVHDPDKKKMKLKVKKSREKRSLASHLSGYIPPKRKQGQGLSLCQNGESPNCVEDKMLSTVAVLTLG
Sequence of UniProt Q9Y324 (Q9Y324 whole entry, looked up): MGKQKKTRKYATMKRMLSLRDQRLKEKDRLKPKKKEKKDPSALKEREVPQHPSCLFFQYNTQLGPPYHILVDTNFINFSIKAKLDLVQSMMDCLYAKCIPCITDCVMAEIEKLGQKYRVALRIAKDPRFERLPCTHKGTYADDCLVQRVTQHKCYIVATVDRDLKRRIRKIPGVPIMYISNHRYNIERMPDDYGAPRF
Sequence of UniProt O14976 (O14976 whole entry, looked up): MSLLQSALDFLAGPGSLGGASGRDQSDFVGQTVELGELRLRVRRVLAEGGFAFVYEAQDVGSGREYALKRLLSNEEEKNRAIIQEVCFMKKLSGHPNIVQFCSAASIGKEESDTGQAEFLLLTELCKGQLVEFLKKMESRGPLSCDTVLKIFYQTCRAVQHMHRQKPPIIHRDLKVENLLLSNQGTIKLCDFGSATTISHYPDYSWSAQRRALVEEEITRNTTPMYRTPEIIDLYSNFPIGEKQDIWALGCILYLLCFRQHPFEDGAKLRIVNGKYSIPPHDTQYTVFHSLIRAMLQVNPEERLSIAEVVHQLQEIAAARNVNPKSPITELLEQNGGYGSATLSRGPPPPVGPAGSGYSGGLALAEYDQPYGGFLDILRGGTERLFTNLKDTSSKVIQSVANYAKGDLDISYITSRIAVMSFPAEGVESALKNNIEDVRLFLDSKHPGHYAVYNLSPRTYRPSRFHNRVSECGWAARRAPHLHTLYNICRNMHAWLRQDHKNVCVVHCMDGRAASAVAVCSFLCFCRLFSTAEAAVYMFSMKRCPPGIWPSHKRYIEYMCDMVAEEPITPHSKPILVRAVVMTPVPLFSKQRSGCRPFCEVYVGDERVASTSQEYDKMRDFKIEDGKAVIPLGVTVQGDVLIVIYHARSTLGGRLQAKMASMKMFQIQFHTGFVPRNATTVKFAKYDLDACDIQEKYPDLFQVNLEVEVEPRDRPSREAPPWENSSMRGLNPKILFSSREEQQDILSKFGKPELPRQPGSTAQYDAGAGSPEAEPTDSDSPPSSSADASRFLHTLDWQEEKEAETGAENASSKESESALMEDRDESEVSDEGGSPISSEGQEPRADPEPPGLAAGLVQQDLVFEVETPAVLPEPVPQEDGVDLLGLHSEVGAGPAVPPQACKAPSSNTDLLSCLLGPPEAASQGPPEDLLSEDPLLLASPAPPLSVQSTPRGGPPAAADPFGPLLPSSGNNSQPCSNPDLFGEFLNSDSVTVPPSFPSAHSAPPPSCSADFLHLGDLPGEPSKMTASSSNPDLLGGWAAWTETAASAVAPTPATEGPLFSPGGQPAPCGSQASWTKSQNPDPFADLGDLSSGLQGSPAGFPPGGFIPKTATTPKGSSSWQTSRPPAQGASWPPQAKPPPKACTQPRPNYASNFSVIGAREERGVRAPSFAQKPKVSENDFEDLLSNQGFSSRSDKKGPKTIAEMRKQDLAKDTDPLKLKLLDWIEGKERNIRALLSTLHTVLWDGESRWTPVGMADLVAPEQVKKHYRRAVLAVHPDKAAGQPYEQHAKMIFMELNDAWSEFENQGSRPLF
Sequence of UniProt Q9BVP2 (Q9BVP2 whole entry, looked up): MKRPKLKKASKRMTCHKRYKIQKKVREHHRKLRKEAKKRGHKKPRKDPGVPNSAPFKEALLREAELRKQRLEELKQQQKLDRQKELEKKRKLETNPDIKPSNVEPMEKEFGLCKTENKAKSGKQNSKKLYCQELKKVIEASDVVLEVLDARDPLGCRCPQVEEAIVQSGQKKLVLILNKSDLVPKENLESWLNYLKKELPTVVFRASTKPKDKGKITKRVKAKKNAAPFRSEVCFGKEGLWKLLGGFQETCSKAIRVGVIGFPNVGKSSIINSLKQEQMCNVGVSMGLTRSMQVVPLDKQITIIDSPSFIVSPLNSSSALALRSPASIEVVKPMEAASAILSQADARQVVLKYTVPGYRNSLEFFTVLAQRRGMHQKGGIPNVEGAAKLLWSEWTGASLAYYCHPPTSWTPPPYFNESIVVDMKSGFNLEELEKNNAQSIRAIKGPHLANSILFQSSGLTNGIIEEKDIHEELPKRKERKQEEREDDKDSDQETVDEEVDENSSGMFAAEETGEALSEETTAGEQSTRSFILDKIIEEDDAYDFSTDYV
Sequence of UniProt P55795 (P55795 whole entry, looked up): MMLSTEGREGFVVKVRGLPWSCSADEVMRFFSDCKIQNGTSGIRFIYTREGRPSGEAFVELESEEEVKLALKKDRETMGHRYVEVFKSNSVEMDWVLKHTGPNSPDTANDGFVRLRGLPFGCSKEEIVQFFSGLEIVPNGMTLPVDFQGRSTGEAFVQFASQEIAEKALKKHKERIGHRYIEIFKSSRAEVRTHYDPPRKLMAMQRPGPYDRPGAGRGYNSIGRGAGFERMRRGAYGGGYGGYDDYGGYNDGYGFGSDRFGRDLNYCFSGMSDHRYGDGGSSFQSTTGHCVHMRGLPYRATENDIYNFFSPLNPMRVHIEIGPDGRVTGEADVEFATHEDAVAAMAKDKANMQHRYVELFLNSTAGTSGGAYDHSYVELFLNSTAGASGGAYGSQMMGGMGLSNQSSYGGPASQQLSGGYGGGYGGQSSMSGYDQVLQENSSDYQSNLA
Sequence of UniProt P54652 (P54652 whole entry, looked up): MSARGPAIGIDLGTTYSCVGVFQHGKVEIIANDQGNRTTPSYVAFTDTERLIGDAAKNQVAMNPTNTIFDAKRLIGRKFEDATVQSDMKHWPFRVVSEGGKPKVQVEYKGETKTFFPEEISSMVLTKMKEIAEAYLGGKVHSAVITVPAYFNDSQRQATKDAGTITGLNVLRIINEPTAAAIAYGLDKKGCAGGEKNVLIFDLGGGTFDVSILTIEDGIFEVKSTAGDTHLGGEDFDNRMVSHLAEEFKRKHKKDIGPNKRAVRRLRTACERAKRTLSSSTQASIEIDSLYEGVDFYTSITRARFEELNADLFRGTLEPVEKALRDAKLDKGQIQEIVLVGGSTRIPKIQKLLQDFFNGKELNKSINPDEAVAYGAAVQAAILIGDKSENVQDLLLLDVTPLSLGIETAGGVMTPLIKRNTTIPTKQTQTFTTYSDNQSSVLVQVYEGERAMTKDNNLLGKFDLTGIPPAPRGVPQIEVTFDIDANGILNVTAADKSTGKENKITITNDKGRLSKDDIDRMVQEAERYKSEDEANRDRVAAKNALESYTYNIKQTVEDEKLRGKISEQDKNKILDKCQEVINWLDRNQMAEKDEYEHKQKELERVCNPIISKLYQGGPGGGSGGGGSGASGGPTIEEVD
Sequence of UniProt Q13227 (Q13227 whole entry, looked up): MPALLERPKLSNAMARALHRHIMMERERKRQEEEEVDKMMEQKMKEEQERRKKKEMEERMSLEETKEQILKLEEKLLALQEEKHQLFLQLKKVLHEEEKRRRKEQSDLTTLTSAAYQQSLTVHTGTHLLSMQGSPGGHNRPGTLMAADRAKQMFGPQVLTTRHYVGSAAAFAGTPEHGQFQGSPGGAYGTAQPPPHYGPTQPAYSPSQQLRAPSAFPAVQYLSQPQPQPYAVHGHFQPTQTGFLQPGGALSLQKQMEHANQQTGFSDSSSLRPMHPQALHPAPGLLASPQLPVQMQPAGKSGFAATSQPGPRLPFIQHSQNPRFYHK

Row | Target | log2 fold change (erlotinib) | log2 fold change [1] | log2 fold change [2] | log2 fold change [3] | log2 fold change [4] | log2 fold change [5] | log2 fold change [6] | log2 fold change [7] | log2 fold change [8] | log2 fold change [9]
1 | HNRNPH2 (UniProt P55795) | 0.019 | 0.17 | 0.037 | -0.028 | 0.112 | -0.031 | -0.047 | -0.016 | -0.068 | 0.024
2 | HSD17B12 (UniProt Q53GQ0) | 0.004 | 0.067 | 0.02 | 0.346 (active) | 0.025 | -0.012 | 0.027 | 0.064 | -0.028 | 0.124
3 | IFNGR1 (UniProt P15260) | 0.256 | 0.003 | 0.156 | -0.208 | -0.033 | -0.033 | -0.066 | -0.035 | 0.048 | 0.247
4 | FIZ1 (UniProt Q96SL8) |  |  | -0.272 |  |  |  |  |  |  | 
5 | FBXO9 (UniProt Q9UK97) | -0.017 |  |  | 0.137 |  | -0.022 | 0.03 |  | -0.098 | -0.037
6 | GPNMB (UniProt Q14956) | 0.286 |  | -0.281 | -0.046 |  |  |  |  |  | 
7 | FUNDC1 (UniProt Q8IVP5) |  |  |  |  |  | 0.597 (active) |  |  |  | 
8 | FCHO1 (UniProt O14526) | 0.065 | 0.104 | -0.032 | -0.011 | 0.07 |  | -0.144 | -0.061 | -0.005 | -0.029
9 | IGF2 isoform 3 (UniProt P01344) | -0.098 |  |  | 0.028 |  |  |  |  |  | 
10 | FOXK1 (UniProt P85037) | 0.113 | 0 | 0.054 | -0.307 | 0.425 | 0.355 | -0.075 | 0.61 | 0.394 | 0.352
11 | GPS2 (UniProt Q13227) | -0.124 |  | 0.066 | -0.046 |  | 0.05 | -0.046 |  | 0.262 | 0.029
12 | HDAC10 (UniProt Q969S8) | 0.065 | -0.067 |  | 0.038 | -0.277 | 0.066 | 0.045 | -0.072 | -0.729 (active) | 0.333
13 | FCF1 (UniProt Q9Y324) |  |  | -0.392 |  |  |  | -0.075 |  | 0.034 | -0.138
14 | FGG (UniProt P02679) |  |  |  |  |  |  | -0.05 |  |  | 
15 | GNL3 (UniProt Q9BVP2) |  | -0.562 (active) | 0.165 |  | 0.149 | -0.054 |  | 0.053 | -0.048 | 0.142
16 | HNRNPK isoform 3 (UniProt P61978) | 0.101 |  | -0.102 | -0.032 |  | 0.06 | -0.024 |  | -0.027 | -0.052
17 | HNRNPUL1 (UniProt M0R247) | -0.032 | -0.317 |  | -0.513 | 0.545 |  |  | -0.419 | 0.471 | 0.051
18 | GOLGA8R (UniProt I6L899) | 0.377 | -0.394 |  | -0.019 | 0.078 | -0.008 | 0.058 | -0.049 | -0.097 | 0.302
19 | GSE1 (UniProt Q14687) |  |  |  |  |  | -0.269 | -0.048 |  |  | 

Row | Target | log2 fold change (erlotinib) | log2 fold change [1] | log2 fold change [2] | log2 fold change [3] | log2 fold change [4] | log2 fold change [5] | log2 fold change [6] | log2 fold change [7] | log2 fold change [8] | log2 fold change [9]
20 | GREB1 (UniProt Q4ZG55) | 0.218 | -0.751 (active) | 0 | -0.132 | 0.092 |  |  | -0.044 | -0.06 | 0.291
21 | FRA10AC1 isoform 3 (UniProt Q70Z53) | -0.02 | 0.053 | -0.059 | -0.12 | -0.305 | 0.033 |  | -0.154 | -0.067 | 0.126
22 | GOLGA6B (UniProt A6NDN3) | -0.069 |  | -0.054 | 0.116 |  | 0.036 |  |  |  | 
23 | FOXO3 (UniProt O43524) | 0.026 | -0.007 | -0.025 | -0.079 | 0.027 |  | -0.035 | 0.038 | -0.224 | -0.283
24 | H3-3A (UniProt P84243) | 0.085 |  |  | -0.035 |  | -0.1 |  |  | 0.049 | -0.218
25 | GEMIN2 (UniProt O14893) |  | -0.086 | -0.428 (active) |  | 0.057 | -0.013 | -0.069 | -0.042 |  | 
26 | GAB2 (UniProt Q9UQC2) | -0.035 | 0.149 | -0.033 | 0.231 | -0.04 |  | -0.294 | -0.196 | -0.29 | 0.012
27 | HEATR3 (UniProt Q7Z4Q2) | -0.002 |  | -0.013 | 0.013 |  | -0.044 | 0.062 |  | -0.113 | 0.032
28 | GINS2 (UniProt Q9Y248) | 0.076 |  | 0.083 | -0.045 |  | -0.008 | 0.203 |  | -0.089 | -0.034
29 | HSPA2 (UniProt P54652) | 0.623 | -0.047 |  | -0.182 | 0.022 | 0.058 | -0.095 | 0.192 |  | 
30 | IDH3A isoform 2 (UniProt P50213) | 0.132 | -0.572 (active) |  | -0.084 | 0.135 | -0.017 |  | 0.039 | -0.052 | 0.164
31 | GBA2 (UniProt Q9HCG7) | 0.063 | 0.095 | 0.04 | 0.01 | 0.033 | -0.023 |  | 0.028 | 0.034 | 0.104
32 | FMR1 (UniProt Q06787) | -0.301 |  |  | 0.154 |  |  | -0.121 |  |  | 
33 | HBZ, A0A494C057 | 0.141 |  |  | -0.062 |  | -0.055 |  |  |  | 
34 | GTF3A (UniProt Q92664) | -0.048 | -0.117 | 0.095 | 0.116 | 0.157 | 0.004 |  | -0.115 | -0.019 | 0.174
35 | FAT1 (UniProt Q14517) | -0.06 |  | -0.062 | 0.161 |  | -0.08 | 0.045 |  | -0.123 | 0.066
36 | HSPA8 (UniProt E9PN89) | 0.051 | -0.193 | -0.191 | -0.061 | 0.358 | 0.06 |  | -0.133 | 0.267 | -0.027
37 | GAK (UniProt O14976) | 0.64 | -0.78 | -0.133 | -0.821 | 0.527 |  | 0.639 | 0.955 | 1.08 | -0.265
38 | FAT2 (UniProt Q9NYQ8) | 0.115 |  | 0.26 | -0.098 |  | 0.096 | 0 |  | -0.166 | 0.186
